Experimental data reported in PMC4336329 (PLoS ONE, 2015).
Out of some 310,000 compounds screened, about 14,000 (4.5%) showed an effect of 50% or more. The effect is printed as a negative number. The sample holds strong results, similar compounds and a random draw of the others, so the mix is not that of the screen.

Molecular target: human ether-à-go-go-related gene (hERG) potassium channel (human, UniProt Q12809)
Test: primary screen, population patch clamp on CHO cells stably expressing hERG; higher = less effect of the substance
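Also: peak tail current of the secondary pulse compared with the same well before compound.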

Chain of human ether-à-go-go-related gene (hERG) potassium channel (Q12809 whole entry, looked up): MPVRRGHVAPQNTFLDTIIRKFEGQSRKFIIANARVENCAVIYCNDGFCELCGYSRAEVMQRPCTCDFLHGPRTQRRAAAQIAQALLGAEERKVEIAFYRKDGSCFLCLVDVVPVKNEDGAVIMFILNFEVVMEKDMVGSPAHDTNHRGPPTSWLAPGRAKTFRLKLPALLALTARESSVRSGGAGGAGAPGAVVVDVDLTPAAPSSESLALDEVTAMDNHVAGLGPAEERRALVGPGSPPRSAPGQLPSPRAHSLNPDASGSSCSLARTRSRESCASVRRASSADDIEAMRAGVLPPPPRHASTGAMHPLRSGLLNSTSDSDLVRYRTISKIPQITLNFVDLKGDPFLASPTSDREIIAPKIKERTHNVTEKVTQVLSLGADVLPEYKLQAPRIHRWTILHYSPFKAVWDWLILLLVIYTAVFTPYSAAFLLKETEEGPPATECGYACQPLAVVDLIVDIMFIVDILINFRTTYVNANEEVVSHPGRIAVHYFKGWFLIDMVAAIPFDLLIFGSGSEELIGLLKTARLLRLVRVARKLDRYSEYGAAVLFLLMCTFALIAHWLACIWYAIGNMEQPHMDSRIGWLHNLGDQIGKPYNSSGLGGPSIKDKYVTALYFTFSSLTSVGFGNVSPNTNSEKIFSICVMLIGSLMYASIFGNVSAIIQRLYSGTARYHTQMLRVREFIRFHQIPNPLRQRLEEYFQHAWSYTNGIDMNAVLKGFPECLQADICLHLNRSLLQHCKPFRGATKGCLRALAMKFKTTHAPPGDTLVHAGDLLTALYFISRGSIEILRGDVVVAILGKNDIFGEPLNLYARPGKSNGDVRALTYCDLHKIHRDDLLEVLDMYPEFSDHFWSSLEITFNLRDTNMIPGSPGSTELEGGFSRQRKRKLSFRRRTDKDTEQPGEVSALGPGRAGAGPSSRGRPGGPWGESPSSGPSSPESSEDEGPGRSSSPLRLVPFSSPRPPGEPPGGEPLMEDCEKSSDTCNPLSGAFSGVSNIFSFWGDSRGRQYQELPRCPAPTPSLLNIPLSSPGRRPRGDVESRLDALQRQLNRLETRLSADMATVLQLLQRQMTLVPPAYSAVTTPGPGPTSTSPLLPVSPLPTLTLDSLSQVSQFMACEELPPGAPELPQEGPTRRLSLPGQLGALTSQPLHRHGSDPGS

Compound	hERG current change (%, negative = inhibition) at 10uM [%]
COc1cc([N+](=O)[O-])ccc1NC(=O)NCc1ccco1	10.9
CCOC(=O)N1CCN(C(=O)COc2cccc3c2CCN(Cc2cccc(C)c2)C3=O)CC1	-53.6
COc1cc(OC)cc(-c2nnc(SCC(=O)N3c4ccccc4Sc4ccccc43)o2)c1	15.3
CC(=O)Nc1ccc(S(=O)(=O)N2CCC(c3nnc(-c4ccc(C)cc4)o3)CC2)cc1	-51.1
CC(=O)N1N=C(c2ccccc2)CC1c1ccccc1[N+](=O)[O-] (stereo not drawn)	2.95
COCCNC(=O)c1ccc(CS(=O)(=O)c2c(Cl)cccc2Cl)o1	0.994
COc1ccc2cc(CN(Cc3cccs3)Cc3nnnn3Cc3ccccc3)c(=O)[nH]c2c1	-11.3
Cc1ccc(C(=O)CN(C(=O)c2ccc(Cl)cc2)N2C(=O)CCC2=O)cc1	-50.7
CCC1CCCCN1Cc1ccc(OC)c(C)c1C (stereo not drawn)	-31.2
O=C(N/N=C/c1ccc(N2CCOCC2)cc1)c1ccc(NS(=O)(=O)c2cccs2)cc1	9.69
O=C1OC(c2ccc([N+](=O)[O-])cc2)=N/C1=C/N1CC2CC(C1)c1cccc(=O)n1C2 (stereo not drawn)	-55.1
Cc1cccc(C)c1NC(=O)C(NC=O)c1ccccc1 (stereo not drawn)	-64.1
O=C(CN1CCC(NC(=O)Cc2ccccc2)CC1)Nc1ccccc1Br	-29.2
CCOc1ccc2[nH]c3c(N4CCc5ccccc5C4)ncnc3c2c1	5.49
COCCn1c(SCC(=O)NCc2ccc3c(c2)OCO3)nc2ccccc2c1=O	-42.4
O=C(/C=C\Nc1ccc2c(c1)OCO2)c1cccs1	17.6
CCS(=O)(=O)c1nc(S(=O)(=O)c2ccc(C)cc2)c(NCCCn2ccnc2)s1	-26.5
O=C(NCc1cccnc1)C1CCC(CNS(=O)(=O)c2cccc3nsnc23)CC1 (stereo not drawn)	-9.63
Cc1cc(C)c2c3c(sc2n1)C(=O)N(c1ccccc1C)CC(=O)N3	14.6
O/N=C1/C2C3CC4C5C3C1C5C1(OCCO1)C42 (stereo not drawn)	4.44
CC(C)Oc1ccc(C2CC(=O)N(Nc3ccc([N+](=O)[O-])cc3[N+](=O)[O-])C2=O)cc1 (stereo not drawn)	-15.6

Compound	hERG current change (%, negative = inhibition) at 10uM [%]
COc1ccccc1OC[C@H](O)CO	24
O=C1CC2(CCN(C(=O)c3c(F)cccc3Cl)CC2)Oc2ccccc21	-41.2
Clc1ccc(-c2nc(NCCCN3CCOCC3)c3ccccc3n2)cc1	-18.9
CCOCCN1CCN(c2c(CC)c(C)nc3cc(-c4cc(OC)cc(OC)c4)nn23)CC1	-72.4
COc1cc(C(=O)OCC(=O)N2CCCCC2C)ccc1OCc1c(C)noc1C (stereo not drawn)	6.3
Cc1ccc(NC(=O)CS(=O)CC(=O)N(C2CCCC2)C(C)C(=O)NC2CCCCC2)cc1 (stereo not drawn)	-22.5
COc1cccc(C(=O)NCCSCc2ccccc2Cl)c1	-53.2
COc1cc(C(=O)N2CCN(C3CCC(C)CC3)CC2)cc(OC)c1OC.O=C(O)C(=O)O (stereo not drawn)	8.29
Cn1cc(C(=O)N2CCCCC2)c2ccccc21	4.66
O=C(Nc1ccc2c(c1)OCO2)C(c1ccc(Cl)cc1)N1CCN(C(=O)c2ccco2)CC1 (stereo not drawn)	-40
CCC(=O)Nc1ccc(S(=O)(=O)c2ccc(NC(=O)CC)cc2)cc1	0.428
CCN(CC)S(=O)(=O)c1cccc(-c2nnc(SCC(=O)NC)n2CCc2ccccc2)c1	-27.3
O=C(Nc1ccccc1N1CCCC1)c1cc(S(=O)(=O)N2CCOCC2)ccc1Cl	-34.5
COC(=O)C1=C(c2ccc(S(C)(=O)=O)cc2)C[C@@H]2CC[C@H]1N2C(=O)N1CCCCC1	-1.44
Cc1ccc(-n2c(C)c3c(C)nnc(C)c3c2C)cc1C	-34
Cc1ccc2c(CN3CC(C)CC(C)C3)cc(=O)oc2c1 (stereo not drawn)	-2.89
CC(=O)Nc1ccc(C(=O)N/N=C/c2ccncc2)cc1	0.536
Cc1ccc2[nH]c3c(=O)n(CCCN4CCOCC4)cnc3c2c1	-17.8
CCCCSc1nnc(-c2ccc(C)cc2)n1C	-33.7
O=C(CSc1nc2ccccc2c(=O)n1Cc1ccco1)N1CCCCCC1	-76.4
CCOC(=O)C1CCN(c2cc3c(cc2NC(=O)c2cc(OC)ccc2Br)n(C)c(=O)n3C)CC1	0.12

Compound	hERG current change (%, negative = inhibition) at 10uM [%]
Cc1ccc(N(CC(=O)Nc2c(C)cccc2C)S(C)(=O)=O)cc1	1.65
CCc1nc2c(sc3nc4c(cc32)COC(C)(C)C4)c(=O)n1CCN(CC)CC	-38.1
Cc1ccc(C(CCNC(C)c2cccs2)c2ccco2)cc1 (stereo not drawn)	-57.1
CC(=O)Nc1ccc(S(=O)(=O)N(C)S(=O)(=O)c2ccc(F)cc2)cc1	-63.3
OC(CN1CCCCC1)Cn1c2ccc(Cl)cc2c2cc(Cl)ccc21 (stereo not drawn)	-29.6
O=S(=O)(Cc1cc(NCc2ccccc2)nc(-c2ccncc2)n1)c1ccccc1	20.3
NC(=O)c1ccccc1NC(=O)c1cc(S(=O)(=O)N2CCCCC2)ccc1N1CCOCC1	-73.9
CC(=O)Nc1cc2c(cc1NC(=O)Cn1nc(-c3ccccc3)ccc1=O)OCCO2	11.9
Cc1cc(Cl)c(S(=O)(=O)NCc2cccnc2)cc1OCC(=O)NC1CCCCC1	-53.2
COc1ccc(-n2c(Cc3cccn3C)nnc2SCC(=O)Nc2nccs2)cc1	-9.82
COc1ccc(N2C(=O)C(CN3CCN(C)CC3)C2c2ccccc2)cc1 (stereo not drawn)	-16
CCC(=O)n1nc(-c2ccc(Cl)cc2)nc1N	3.71
CC(NC(=O)COC(=O)c1cccs1)c1ccccc1 (stereo not drawn)	23
CC1(C)C(=O)N(CCN2CCC(C(=O)c3ccc(F)cc3)CC2)c2ccccc21.Cl	-70.5
O=C1CSC(c2cccnc2)N1c1ccccc1 (stereo not drawn)	13
CCOc1ccc(NC(=O)CN2CCN(CC(=O)Nc3ccc(C(=O)OC)cc3)CC2)cc1	-66.2
Cc1ccc(-c2nnc(SCC(N)=O)n2C)cc1	-0.685
CCOCCn1c(C(C)O)nc2ccccc21 (stereo not drawn)	11.7
Cc1cc(C)cc(NC(=S)N2CCN(c3ccc(F)cc3)CC2)c1	-8.95
COc1cc(C2NCC(c3ccc(Cl)cc3Cl)c3c2[nH]c2ccccc32)cc(OC)c1OC.Cl (stereo not drawn)	7.58
O=C(NCc1cccs1)Nc1ccc(Cl)cc1	-21.2

Compound	hERG current change (%, negative = inhibition) at 10uM [%]
OCC1(Cc2ccccc2)CCCN(C2CCCC2)C1 (stereo not drawn)	-8.01
O=C(CSc1ccccn1)Nc1ccc2c(c1)OCCO2	8.07
O=C(CNC(=O)Cc1cccc2ccccc12)NCc1ccccc1F	14.8
NC(=O)C1CCN(C(=O)CSc2nc3ccccc3[nH]2)CC1	4.06
Cc1ccccc1OCC(=O)NNC(=O)CN1C(=O)c2ccccc2C1=O	-9.07
O=C(CCN1CCN(C/C=C/c2ccccc2)CC1)Nc1cccc(F)c1	-77.9
COc1ccc(CCC(=O)N(C)CC(=O)Nc2ccc(Cl)c(C(F)(F)F)c2)cc1	22.2
CCCNc1nc2c(c(=O)[nH]c(=O)n2C)n1CCC(C)C	-0.274
C[C@H](CCC(=O)O)[C@H]1CC[C@H]2[C@@H]3[C@H](O)C[C@@H]4C[C@H](O)CC[C@]4(C)[C@H]3CC[C@]12C	13.8
COc1cccc(CN2CC(C(=O)NCCSc3nnnn3C)CCC2=O)c1 (stereo not drawn)	18
Cc1nn(CC(=O)NCCCN2CCCCC2)c(=O)c2cc(-c3ccccc3)nn12	-49.4
C/C(=C\[C@@H](NP(=O)(c1ccccc1)c1ccccc1)c1ccccc1)CO[Si](c1ccccc1)(c1ccccc1)C(C)(C)C	5.58
COCCNC(=O)CSc1nc2ccc(N3CCOCC3)cc2c(=O)n1CCc1ccccc1	-55.1
CCC(=O)Nc1ccc2c(c1)nc(CCN1CCN(c3ccccc3)CC1)n2C	-33.5
Cc1ccc(NC(=O)COC(=O)COc2cccc3c2OC(C)(C)C3)c(C)c1	19.8
Cc1nc(SCC(=O)Nc2ccc(C)c(F)c2)c2oc3ccccc3c2n1	4.4
CCN(Cc1ccccc1)c1ccc(/C=N/NS(=O)(=O)c2cccc([N+](=O)[O-])c2)cc1	10.3
Cc1ccc(Nc2nc(N)nc(CN3CCN(Cc4ccc5c(c4)OCO5)CC3)n2)cc1	-73.3
COc1ccc(CN2CCCC(C(=O)N3CCCCC3)C2)c(OC)c1.O=C(O)C(=O)O (stereo not drawn)	-26.7
CC(=O)c1c(C(C)=O)c(C)n(Cc2ccc3c(c2)OCO3)c1C	-9.41
CC1CC(C)CN(CCOCCSc2ccccc2)C1.O=C(O)C(=O)O (stereo not drawn)	-45.1
